Source: PubChem BioAssay (Tox21)
Results filed as inconclusive are left out. Calls of active or inactive are those of the source. Calls follow the shape of the dose curve; as a rule, active = well fitted curve in the direction sought with a large enough effect in the repeat runs; inconclusive = weak or mixed curves; inactive = no such curve, though single readings can be large; an effect the other way counts as inactive or inconclusive.

Key:
[1] = A CellTox Green Cytotoxicity Assay to monitor cytotoxicity in HEK293 cells - 40 hour (AID 1224871); also: nearly all actives have a fitted effect of over 45% in size; also: potency is read from the fitted curve at half-maximal effect
Procedure, shortened: (§1)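 Seeding of HEK293 cells together with cytotoxicity dye preceded a 5 h incubation at 37 C/5% CO2. Test compounds in DMSO were then added and fluorescence monitored across 40 h.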

[2] = qHTS RealTime-Glo MT Cell Viability Assay in HEK293 cells - 16 hour (AID 1224872); also: nearly all actives have a fitted effect of over 50% in size; also: potency is read from the fitted curve at half-maximal effect
Procedure, shortened: (§2)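 Tox21 10K qHTS, HEK293, 600 cells/well, RealTime-Glo reagent co-dispensed with cells; 5 h preincubation, compound by pintool, 37 C, luminescence at 0–40 h.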

[3] = qHTS RealTime-Glo MT Cell Viability Assay in HepG2 cells - 8 hour (AID 1224873); also: nearly all actives have a fitted effect of over 55% in size
Procedure, shortened: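 HepG2 cells mixed with RealTime-Glo MT reagents (NanoLuc plus cell-permeant prosubstrate) were seeded at 600 cells/well, incubated 5 h at 37 C/5% CO2, then pinned with compounds in DMSO; nonlytic luminescence tracked viability during 40 h treatment.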

[4] = qHTS RealTime-Glo MT Cell Viability Assay in HEK293 cells - 40 hour (AID 1224874); details: RealTime-Glo luminescence; max response: active compounds read low; also: nearly all actives have a fitted effect of over 50% in size; also: potency is read from the fitted curve at half-maximal effect
Procedure, shortened: (§3)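 Tox21 screen in HEK293 using RealTime-Glo MT chemistry, with cells and reagent co-dispensed. Luminescence proportional to viable cell number was captured at intervals during 40 h compound exposure at 37 C.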

[5] = A CellTox Green Cytotoxicity Assay to monitor cytotoxicity in HEK293 cells - 24 hour (AID 1224875); also: nearly all actives have a fitted effect of over 45% in size; also: potency is read from the fitted curve at half-maximal effect
Procedure, shortened: as §1

[6] = A CellTox Green Cytotoxicity Assay to monitor cytotoxicity in HepG2 cells - 16 hour (AID 1224876); also: nearly all actives have a fitted effect of over 45% in size
Procedure, shortened: (§4)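 Nonlytic assay: viable cells exclude the dye, so fluorescence scales with cell death. HepG2 at 600 cells/well, compounds added after 5 h, signal read across 40 h.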

[7] = qHTS RealTime-Glo MT Cell Viability Assay in HepG2 cells - 32 hour (AID 1224877); also: nearly all actives have a fitted effect of over 55% in size
Procedure, shortened: (§5)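 Cells + NanoLuc/prosubstrate dispensed (600 cells/well) → 5 h at 37 C/5% CO2 → compounds in DMSO transferred → 40 h incubation at 37 C, luminescence read at 0, 8, 16, 24, 32, 40 h.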

[8] = A CellTox Green Cytotoxicity Assay to monitor cytotoxicity in HepG2 cells - 24 hour (AID 1224878); also: nearly all actives have a fitted effect of over 45% in size
Procedure, shortened: as §4

[9] = A CellTox Green Cytotoxicity Assay to monitor cytotoxicity in HepG2 cells - 40 hour (AID 1224879); also: nearly all actives have a fitted effect of over 40% in size
Procedure, shortened: as §4

[10] = qHTS RealTime-Glo MT Cell Viability Assay in HEK293 cells - 0 hour (AID 1224880)
Procedure, shortened: as §3

[11] = A CellTox Green Cytotoxicity Assay to monitor cytotoxicity in HEK293 cells - 32 hour (AID 1224881); also: nearly all actives have a fitted effect of over 40% in size; also: potency is read from the fitted curve at half-maximal effect
Procedure, shortened: as §1

[12] = A CellTox Green Cytotoxicity Assay to monitor cytotoxicity in HepG2 cells - 0 hour (AID 1224882); also: nearly all actives have a fitted effect of over 35% in size
Procedure, shortened: as §4

[13] = A CellTox Green Cytotoxicity Assay to monitor cytotoxicity in HepG2 cells - 32 hour (AID 1224883); also: nearly all actives have a fitted effect of over 50% in size
Procedure, shortened: as §4

[14] = A CellTox Green Cytotoxicity Assay to monitor cytotoxicity in HEK293 cells - 8 hour (AID 1224884); also: nearly all actives have a fitted effect of over 35% in size
Procedure, shortened: as §1

[15] = qHTS RealTime-Glo MT Cell Viability Assay in HepG2 cells - 16 hour (AID 1224885); also: nearly all actives have a fitted effect of over 50% in size
Procedure, shortened: as §5

[16] = qHTS RealTime-Glo MT Cell Viability Assay in HEK293 cells - 24 hour (AID 1224886); also: nearly all actives have a fitted effect of over 50% in size; also: potency is read from the fitted curve at half-maximal effect
Procedure, shortened: as §2

[17] = qHTS RealTime-Glo MT Cell Viability Assay in HEK293 cells - 8 hour (AID 1224887)
Procedure, shortened: as §3

[18] = A CellTox Green Cytotoxicity Assay to monitor cytotoxicity in HEK293 cells - 16 hour (AID 1224888); also: nearly all actives have a fitted effect of over 35% in size; also: potency is read from the fitted curve at half-maximal effect
Procedure, shortened: as §1

[19] = qHTS RealTime-Glo MT Cell Viability Assay in HepG2 cells - 0 hour (AID 1224889); also: nearly all actives have a fitted effect of over 50% in size
Procedure, shortened: as §5

[20] = A CellTox Green Cytotoxicity Assay to monitor cytotoxicity in HepG2 cells - 8 hour (AID 1224890); also: nearly all actives have a fitted effect of over 45% in size
Procedure, shortened: as §4
% is scaled to controls: 0 for no effect and ±100 for the full control effect.

COc1cc(C[C@@H](C)N)c(OC)cc1C
inactive: Potency [1] | Potency [2] | Potency [3] | max response [4] -9.2% | Potency [5] | Potency [6] | Potency [7] | Potency [8] | Potency [9] | outcome [10] | Potency [11] | outcome [12] | Potency [13] | Potency [14] | Potency [15] | Potency [16] | Potency [17] | Potency [18] | Potency [19] | Potency [20]

C[C@@H]1CN(C2CCC(C#N)(c3ccc(F)cc3)CC2)CC[C@]1(C(=O)O)c1ccccc1 (some centres not stated)
inactive: Potency [1] | Potency [2] | Potency [3] | max response [4] 2.36% | Potency [5] | Potency [6] | Potency [7] | Potency [8] | Potency [9] | outcome [10] | Potency [11] | outcome [12] | Potency [13] | Potency [14] | Potency [15] | Potency [17] | Potency [18] | Potency [19] | Potency [20]

CC(=O)Nc1cc([As](=O)(O)O)ccc1O
inactive: Potency [1] | Potency [2] | Potency [3] | max response [4] -9.14% | Potency [5] | Potency [6] | Potency [7] | Potency [8] | Potency [9] | outcome [10] | Potency [11] | outcome [12] | Potency [13] | Potency [14] | Potency [17] | Potency [18] | Potency [19] | Potency [20]

O=[N+]([O-])c1cccc2cccnc12
inactive: Potency [1] | Potency [2] | Potency [3] | max response [4] -7.09% | Potency [5] | Potency [6] | Potency [7] | Potency [8] | Potency [9] | outcome [10] | Potency [11] | outcome [12] | Potency [13] | Potency [14] | Potency [15] | Potency [16] | Potency [17] | Potency [18] | Potency [19] | Potency [20]

CC(C)CP(=S)(S)CC(C)C
inactive: Potency [1] | Potency [2] | Potency [3] | max response [4] 3.1% | Potency [5] | Potency [6] | Potency [7] | Potency [8] | Potency [9] | outcome [10] | Potency [11] | outcome [12] | Potency [13] | Potency [14] | Potency [15] | Potency [17] | Potency [18] | Potency [19] | Potency [20]

CCCSC(=O)Cl
inactive: Potency [1] | Potency [2] | Potency [3] | max response [4] 9.13% | Potency [5] | Potency [6] | Potency [7] | Potency [8] | Potency [9] | outcome [10] | Potency [11] | outcome [12] | Potency [13] | Potency [14] | Potency [16] | Potency [17] | Potency [18] | Potency [19] | Potency [20]

CCC(C)(C)c1cc(-n2nc3ccccc3n2)c(O)c(C(C)(C)CC)c1
active: Potency [2] 24.9 µM | Potency [4] 22.2 µM | Potency [16] 24.9 µM
inactive: Potency [1] | Potency [3] | Potency [5] | Potency [6] | Potency [7] | Potency [8] | Potency [9] | outcome [10] | Potency [11] | outcome [12] | Potency [13] | Potency [14] | Potency [15] | Potency [18] | Potency [19] | Potency [20]

CCOP(=S)(OCC)Oc1nc(Cl)n(C(C)C)n1
inactive: Potency [1] | Potency [2] | Potency [3] | max response [4] 3.99% | Potency [5] | Potency [6] | Potency [7] | Potency [8] | Potency [9] | outcome [10] | Potency [11] | outcome [12] | Potency [13] | Potency [14] | Potency [15] | Potency [16] | Potency [17] | Potency [18] | Potency [19] | Potency [20]

O=C(Oc1ccc(Br)cc1)N1CCN2CCC1CC2
inactive: Potency [1] | Potency [2] | Potency [3] | max response [4] -0.781% | Potency [5] | Potency [6] | Potency [7] | Potency [8] | Potency [9] | outcome [10] | Potency [11] | outcome [12] | Potency [13] | Potency [14] | Potency [15] | Potency [17] | Potency [18] | Potency [19] | Potency [20]

O=NN1CCN(N=O)CC1
inactive: Potency [1] | Potency [2] | Potency [3] | max response [4] -6.3% | Potency [5] | Potency [6] | Potency [7] | Potency [8] | Potency [9] | outcome [10] | outcome [12] | Potency [13] | Potency [14] | Potency [15] | Potency [16] | Potency [17] | Potency [18] | Potency [19] | Potency [20]

ClCC(Cl)Cl
inactive: Potency [1] | Potency [2] | Potency [3] | max response [4] -2.64% | Potency [5] | Potency [6] | Potency [7] | Potency [8] | Potency [9] | outcome [10] | Potency [11] | outcome [12] | Potency [13] | Potency [15] | Potency [16] | Potency [17] | Potency [18] | Potency [19] | Potency [20]

COP(=S)(OC)Oc1c(Cl)cc(C)cc1Cl
inactive: Potency [1] | Potency [2] | Potency [3] | max response [4] 0.348% | Potency [5] | Potency [6] | Potency [7] | Potency [8] | Potency [9] | outcome [10] | Potency [11] | outcome [12] | Potency [13] | Potency [14] | Potency [16] | Potency [17] | Potency [18] | Potency [19] | Potency [20]

O=[N+]([O-])c1cc(Cl)c(Cl)c(Cl)c1
active: Potency [1] 21.7 µM | Potency [5] 21.7 µM | Potency [11] 21.7 µM | Potency [18] 21.7 µM
inactive: Potency [2] | Potency [3] | max response [4] 5.08% | Potency [6] | Potency [7] | Potency [8] | Potency [9] | outcome [10] | outcome [12] | Potency [13] | Potency [14] | Potency [15] | Potency [16] | Potency [17] | Potency [19] | Potency [20]

CCOC(=O)/C=C(C)/C=C/C[C@@H](C)CCCC(C)C
inactive: Potency [1] | Potency [2] | Potency [3] | max response [4] 8.55% | Potency [5] | Potency [6] | Potency [7] | Potency [8] | Potency [9] | outcome [10] | Potency [11] | outcome [12] | Potency [13] | Potency [14] | Potency [15] | Potency [17] | Potency [18] | Potency [19] | Potency [20]

CCS(=O)(=O)CCSP(=O)(OC)OC
inactive: Potency [1] | Potency [2] | Potency [3] | max response [4] 10.4% | Potency [5] | Potency [6] | Potency [7] | Potency [8] | Potency [9] | outcome [10] | Potency [11] | outcome [12] | Potency [13] | Potency [14] | Potency [17] | Potency [18] | Potency [19] | Potency [20]
